# Compound activity deposited in PubChem by Broad Institute.
# Casp6 inh: human caspase-6 inhibitors, primary screen, biochemical, VEID-R110 fluorescence, single point, set 2; P55212; purified caspase-6, Z-VEID-R110 cleavage fluorescence; inhibition, % at 12.5 µM; actives 0.53% (n = 350,000); AID 686996, 2013;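 active = mean inhibition across replicates at least about 35%, with every replicate also reaching that limit, limit read from the data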;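 note: 0% = median of neutral control wells and 100% = no fluorescence left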
# Target sequence (P55212 24-179 limits assumed): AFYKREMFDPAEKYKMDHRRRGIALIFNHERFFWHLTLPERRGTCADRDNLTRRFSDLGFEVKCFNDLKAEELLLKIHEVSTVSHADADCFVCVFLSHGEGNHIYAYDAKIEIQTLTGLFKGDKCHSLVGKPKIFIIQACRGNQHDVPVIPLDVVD
# Target sequence (P55212 194-293 limits assumed): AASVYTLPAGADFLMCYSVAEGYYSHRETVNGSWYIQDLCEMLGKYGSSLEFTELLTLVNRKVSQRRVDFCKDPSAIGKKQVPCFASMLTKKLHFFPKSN
# SIRT5 block: SIRT5 desuccinylase inhibitors, primary screen, biochemical, fluorescence imaging, single point, set 5; NAD-dependent protein deacylase sirtuin-5, mitochondrial (Homo sapiens), Q9NXA8; Purified SirT5, succinyl-peptide AMC, trypsin-coupled fluorescence; inhibition, % at 15 µM; actives 1.1% (n = 330,000); in the data active = inhibition above about 15%
# ERAP1 inh: human ERAP1 aminopeptidase inhibitors, primary screen, biochemical, single point, plate reader; Endoplasmic reticulum aminopeptidase 1 (Homo sapiens), Q9NZ08; actives 0.15% (n = 340,000); inhibition, % at 10.7 µM; recombinant ERAP1, Leu-AMC fluorescence, 60 min;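 active = mean replicate inhibition of at least 30%, or all replicates individually reaching that 30% level; inactive = mean below 30% and not every replicate reaching it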;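 note: 0% = neutral control wells and 100% = L-leucinethiol positive control wells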
# FGF22 binding: binders of human FGF22 protein, primary screen, FGF22 synaptogenesis inhibitor project, biophysical, thermal shift, single point; AID 651658, 2012; recombinant FGF22 thermal shift, SYPRO orange fluorescence; percent of sucrose octasulfate shift, DMSO zero; activity (Tm shift, normalised), % at 9.99 µM; actives 1.5% (n = 340,000); Fibroblast growth factor 22 (Homo sapiens), Q9HCT0;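 active = mean Tm shift, scaled 0 neutral to 100 positive control, at about 1.3% or above, every replicate too, limit read from the data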
# Target sequence (Q9HCT0 whole entry, looked up): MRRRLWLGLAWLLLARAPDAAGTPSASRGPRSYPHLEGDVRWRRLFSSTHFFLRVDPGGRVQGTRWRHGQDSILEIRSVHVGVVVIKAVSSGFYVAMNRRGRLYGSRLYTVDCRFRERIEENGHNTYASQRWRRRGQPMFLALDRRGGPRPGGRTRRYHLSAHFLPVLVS
# Numbers without * were called inactive; nt = no result shown. Most compounds without a hit are left out; they make up all but 3.1% or so of the library.
SMILES,Casp6 inh,SIRT5 block,ERAP1 inh,FGF22 binding
CC(=O)Nc1ccc(SCC(=O)c2ccc(Br)s2)cc1,-2,2,8,0
CC(C)NC(=O)Nc1ccc2c(c1)C(=O)N([C@@H](C)CO)C[C@H](C)[C@H](CN(C)Cc1ccc(-c3ccccc3)cc1)O2,1,0,-1,0
CN(C)S(=O)(=O)c1ccc(NC(=O)CN2CCC(Cc3ccccc3)CC2)cc1,1,0,4,44*
Cc1ccc(S(=O)(=O)Nc2ccc3c(c2)C(=O)N([C@H](C)CO)C[C@@H](C)[C@H](CN(C)Cc2ccc(Cl)c(Cl)c2)OCCCC[C@H](C)O3)cc1,-1,19*,-3,nt
CC1CCN(Cc2cc(=O)oc3cc4c(cc23)CCCC4)CC1,1,-5,3,0
O=S(=O)(N[C@H]1CC[C@@H](CCn2cc(C3(O)CCCC3)nn2)O[C@@H]1CO)c1ccccc1,-4,-1,-1,0
O=C(NCC[C@@H]1CC[C@@H](NC(=O)C2CCOCC2)[C@H](CO)O1)c1ccc(F)cc1,-1,-2,0,1
CSc1nnc(-c2ccco2)c(-c2ccco2)n1,48*,6,0,nt
O=C(NCCc1c[nH]c2ccccc12)/C(=C/c1ccco1)NC(=O)c1ccco1,-1,6,-3,43*
Cc1ccc(S(=O)(=O)N(C)C[C@@H]2OCCCC[C@@H](C)Oc3ccc(NS(=O)(=O)c4ccc(F)cc4)cc3C(=O)N([C@@H](C)CO)C[C@H]2C)cc1,2,20*,1,0
CCOC(=O)C1(C)CCN1C(=O)c1cccc(OC)c1 (stereo not given),-1,nt,2,0
COc1ccccc1CNC(=O)C[C@@H]1C[C@@H]2c3cc(NC(=O)Nc4ccccc4F)ccc3O[C@@H]2[C@@H](CO)O1,-4,-2,1,0
CC(C)Cn1c(N)c(C(=O)COC(=O)c2ccc([N+](=O)[O-])o2)c(=O)n(C)c1=O,6,0,1,43*
COc1ccc(NC(=O)Nc2ccc3c(c2)CC(=O)N([C@H](C)CO)C[C@H](C)[C@@H](CN(C)S(=O)(=O)c2ccc(C)cc2)O3)cc1,0,15*,-1,0
COc1ccccc1C(=O)NC(=O)CSc1cccc[n+]1[O-],3,3,4,44*
O=C(Nc1cc(S(=O)(=O)N2CCCCC2)ccc1Cl)C1=NN(c2ccccc2)C(=O)CC1,-3,11,0,0
O=S(=O)(N[C@H]1CC[C@@H](CCn2cc(-c3ccccc3F)nn2)O[C@H]1CO)c1ccc(Cl)cc1,7,2,0,0
CC1CC2(C)Oc3ccccc3C3OCC1(CO)C(C)C32 (stereo not given),-2,-2,-3,nt
O=C(C1=C(O)C(=O)N(c2nc3ccc(Cl)cc3s2)C1c1ccco1)c1ccco1 (stereo not given),88*,-14,0,nt
COc1ccccc1-c1noc2c1C(=O)N(Cc1cn(-c3ccc(Cl)cc3)nn1)CC2,2,0,-3,0
CCC(C(=O)N1CCOCC1)n1nc(C)c2sc3ccccc3c2c1=O (stereo not given),0,30*,-6,-1
OCCN(Cc1ccccc1)Cc1ncccc1O,4,nt,3,43*
O=C(NCCc1ccccc1)C1CCN(C2CCN(Cc3ccco3)CC2)CC1,-8,-2,-4,0
Cc1ccc(C(=O)CNc2cccc([N+](=O)[O-])c2)cc1,-2,0,1,43*
CC(C)NC(=O)N(C)C[C@H]1Oc2ncc(-c3cncnc3)cc2C(=O)N([C@@H](C)CO)C[C@@H]1C,nt,-3,nt,0
SMILES,Casp6 inh,SIRT5 block,ERAP1 inh,FGF22 binding
O=C(NCCc1cccs1)c1ccc(CS(=O)Cc2cccc(Cl)c2)o1 (stereo not given),-3,nt,2,43*
O=c1[nH]c(-[n+]2ccccc2)c(/C=N/NC([S-])=Nc2ccccc2)s1,3,2,5,0
COCC(=O)Nc1ccc2c(c1)[C@@H]1C[C@H](CC(=O)NCC(F)(F)F)O[C@H](CO)[C@@H]1O2,1,1,-2,0
COc1ccc(S(=O)(=O)N(C)C[C@@H]2Oc3cc(C4=CCCC4)ccc3S(=O)(=O)N([C@H](C)CO)C[C@H]2C)cc1,2,9,-2,0
NC(=O)Nc1ccc(C(=O)OCC(=O)c2c[nH]c3ccccc23)cc1,-6,-1,-2,44*
CO[C@H]1CN(C)C(=O)c2ccc(NC(=O)NC(C)C)cc2OC[C@H](C)N(Cc2ccccc2)C[C@H]1C,nt,23*,-5,0
CC(=O)C1=C(C)NC(SCC(N)=O)=C(C#N)C1c1sccc1C (stereo not given),-1,-5,-2,0
Cc1ccccc1-c1ccc2c(c1)O[C@H](CN(C)C(=O)c1ccccn1)[C@H](C)CN([C@H](C)CO)S2(=O)=O,0,1,2,0
Cc1ccc(NC(=O)CN2C(=O)N/C(=C/c3cc(C)n(-c4ccc(C(=O)O)cc4)c3C)C2=O)cc1,54*,26*,10,1
CCOC(=O)C(=Cc1ccc(Br)cc1)C(=O)OCC,-2,-2,-3,0
C[C@@H]1CCCCO[C@@H](CN(C)S(=O)(=O)c2ccc(F)cc2)[C@@H](C)CN([C@H](C)CO)C(=O)c2cc(NC(=O)Nc3ccccc3)ccc2O1,nt,nt,nt,0
COCC(=O)N1[C@@H]2Cn3c(ccc(/C=C/c4ccccc4)c3=O)[C@H]1[C@@H](C(=O)N1CCCCC1)[C@@H]2CO,3,-118,-1,0
O=C(CCS(=O)(=O)Cc1ccccc1)Nc1nncs1,2,19*,-2,0
Cc1cc([N+](=O)[O-])ccc1N1C(=O)c2ccc(C(=O)Nc3ccccc3C(=O)O)cc2C1=O,-1,-1,2,1.6*
CCCNC(=O)c1cc(C2CCCCN2C(=O)c2ccc3ccccc3c2)on1 (stereo not given),0,0,2,0
O=C(c1ccccc1)c1ccc(O)c(O)c1O,73*,4,3,0
O=C(C[C@@H]1CC[C@H]2[C@@H](COC[C@@H](O)CN2S(=O)(=O)c2ccc(F)cc2)O1)NCc1ccc(Cl)c(Cl)c1,-1,1,0,-1
CS(=O)(=O)N1CCN(C(=O)Nc2ccccc2)CC1,-1,-4,-9,43*
C[C@@H]1CN([C@@H](C)CO)C(=O)c2cc(C#CC3CCCC3)cnc2O[C@@H]1CN(C)C(=O)Nc1ccccc1,-3,4,0,0
C(=NOCc1ccccc1)c1cccnc1,-3,-2,-2,0
COc1ccc(CN(C)C[C@H]2Oc3ccc(NC(=O)NC4CCCCC4)cc3C(=O)N([C@@H](C)CO)C[C@H]2C)cc1,0,-7,-3,0
COc1cccc(/C=C(/C#N)c2nc3ccccc3[nH]2)c1OC(C)C(=O)O (stereo not given),7,1,2,0
C[C@@H]1CCCCO[C@@H](CN(C)Cc2ccncc2)[C@@H](C)CN([C@H](C)CO)C(=O)c2cc(NC(=O)c3ccncc3)ccc2O1,1,4,2,1
CCCc1cc(C(=O)OC)c(NC(=O)CCCC(=O)O)s1,-2,-2,1,44*
